Compounds with a hit are over-represented: about 4.1% of the library has one in this group of screens.
Mtb FBA inh: inhibits M. tuberculosis FBA enzyme. P9WQA3. purified M. tuberculosis FBA, fluorescence read-out. inhibition, % at 1 µM. 360,000 compounds, 2.3% hits;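 note: 0% = vehicle and 100% = reference inhibitor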
BH1578 lux ind: induces V. cholerae light production without autoinducers; V. cholerae BH1578 lux reporter, luminescence, 6 h; AID 588436; activation, % at 18.7 µM; 350,000 compounds, 0.16% hits; in the data active = activation mostly above about 9.7%, no sharp cut-off
UGM FP inh: inhibitors of M. tuberculosis UDP-galactopyranose mutase; AID 504406; P9WIQ1; purified UGM, fluorescence polarization probe displacement; 320,000 compounds, 0.06% hits; inhibition, % at 10 µM; in the data active = inhibition above about 10%, passing the limit was not always enough
Target sequence (P9WIQ1 whole entry, looked up): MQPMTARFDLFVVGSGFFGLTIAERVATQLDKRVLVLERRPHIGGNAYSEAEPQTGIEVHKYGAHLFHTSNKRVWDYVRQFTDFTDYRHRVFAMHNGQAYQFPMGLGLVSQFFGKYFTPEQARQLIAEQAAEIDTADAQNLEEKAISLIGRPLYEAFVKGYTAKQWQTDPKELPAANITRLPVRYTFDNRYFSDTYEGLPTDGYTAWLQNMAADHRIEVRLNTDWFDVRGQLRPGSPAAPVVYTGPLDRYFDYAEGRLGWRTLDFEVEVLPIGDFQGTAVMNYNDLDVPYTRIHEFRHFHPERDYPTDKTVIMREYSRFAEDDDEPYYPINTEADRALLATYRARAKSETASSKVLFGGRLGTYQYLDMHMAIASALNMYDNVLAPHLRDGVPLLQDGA
RecA intein inh: Mtb RecA intein splicing inhibition; P9WHJ3; cell-free RecA intein splicing, fluorescence; inhibition, % (concentration not given with the values); 290,000 compounds, 0.75% hits; AID 2221; in the data active = inhibition above about 30%;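 note: 0% = vehicle wells and 100% = reference inhibitor control wells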
Rv3671c protease: inhibitors of M. tuberculosis serine protease Rv3671c; inhibition, % at 5.96 µM; 320,000 compounds, 0.048% hits; AID 2606; in the data active = inhibition above about 38%;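 note: extracellular domain of Rv3671c used as enzyme; 0% = enzyme with DMSO and 100% = no enzyme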
GDH-TPI counter-1: GDH-TPI coupled enzyme inhibition counter-screen; GDH-TPI coupled enzyme counterscreen, NADH absorbance; 360,000 compounds, 1.2% hits; inhibition, % at 4.8 µM; AID 588335; in the data active = inhibition above about 30%;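 note: 0% = DMSO wells and 100% = wells lacking the enzyme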
Mtb FBA confirm: confirmation of M. tuberculosis fructose-bisphosphate aldolase inhibitors; shares compounds with Mtb FBA inh; purified M. tuberculosis FBA, fluorescence read-out; inhibition, % at 1 µM; 5,600 compounds, 78% hits; AID 651616;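 note: 0% = vehicle wells and 100% = reference inhibitor wells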
GDH-TPI counter-2: GDH-TPI inhibition counter-screen for FBA inhibitors | GDH-TPI coupled enzyme counterscreen, fluorescence | shares compounds with Mtb FBA inh | 5,600 compounds, 81% hits | inhibition, % at 1 µM; in the data active = inhibition above about 10%
GDH-TPI DR: counter-screen for M. tuberculosis FBA inhibitors: GDH-TPI dose response | 170 compounds, 79% hits | GDH-TPI coupled enzyme assay, fluorescence, artifact counterscreen | IC50, µM | shares compounds with Mtb FBA inh; call rule not given here
* marks the source's active call; other numbers are inactive results; i = inactive; / = no result given; + = active, no number. Cut-off read from the data, not from the text of the source, unless noted: active = inhibition above about 27%; inactive = the rest.

SMILES	Mtb FBA inh	BH1578 lux ind	UGM FP inh	RecA intein inh	Rv3671c protease	GDH-TPI counter-1	Mtb FBA confirm	GDH-TPI counter-2	others
Cc1onc(-c2ccccc2Cl)c1C(N)=O	0.1	-1.6	-0.2	-0.6	-6.2	-0.8	/	/
CC(C)c1ccc2[nH]c3c(c2c1)[C@@H]1CCN2C(=O)CCC[C@H](C3)[C@H]12	-0.2	i	-1.4	2.6	1.1	10.8	/	/
COc1cc(OC)c(OC)cc1/C=C/c1cc(C(=O)O)c2ccccc2n1	-0.4	-3.2	-2.2	0.3	-4.5	12.8	/	/
Nc1c(C(=O)NCCc2ccccc2)sc2nc(N3CCOCC3)c3c(c12)CCCC3	82.1*	-0.6	-0.4	-0.5	2.2	16.1	26.3	14.1*
Cc1ccc(C)c(S(=O)(=O)NNC(=O)c2sc(NS(=O)(=O)c3ccccc3)nc2C)c1	3.9	-6.2	-0.5	1.0	-6.7	12.1	/	/
CCOC(=O)c1cc2c(s1)-c1c(C)cccc1OC2	82.2*	-0.3	-0.2	-13.8	-15.0	16.8	13.8	17.3*
COc1ccc(CCNC(=O)COC(=O)C2=NNC(=O)CC2)cc1	4.8	-0.5	/	/	/	6.2	/	/
CC(=O)Nc1cc(-c2cccc(C)c2)cn2c(-c3ccc(S(C)(=O)=O)cc3)cnc12	35.0*	-0.4	/	/	/	14.3	0.6	-2.5
COc1cc(/C=C2\SC(N)=NC2=O)ccc1OCC(=O)Nc1ccc(C)cc1	-0.6	-0.4	-0.7	-3.5	-45.9	19.9	/	/
COc1ccc(-c2cn3nc(SCC(=O)NC4CCCCC4)ccc3n2)cc1	27.5*	0.2	4.2	-9.2	-0.4	9.6	73.6*	41.3*
COc1ccccc1CNC(=O)c1ccccc1N	53.8*	-0.2	-1.3	-0.6	-1.1	-8.3	59.6*	51.1*
Cc1c(OC(C)C(=O)NC2CC(C)(C)NC(C)(C)C2)ccc2c3c(c(=O)oc12)CCC3 (stereo unspecified)	20.0	1.9	0.3	1.9	-1.4	7.6	/	/
COc1cccc(-c2nn(C)c3sc(C(=O)NCCCN(C)Cc4ccccc4)cc23)c1	42.8*	i	-1.5	1.3	-1.8	-0.7	111.5*	102.7*
CCNC(=O)NC1(C(=O)N2CCC(Cc3ccccc3)CC2)CCCCC1	0.2	-0.3	2.7	-2.4	/	-4.3	/	/
COc1ccc2oc(C(=O)OC(C)C(=O)N(C)c3ccccc3)c(C)c2c1 (stereo unspecified)	30.6*	-1.0	-0.9	-2.4	5.4	7.9	+	+
N#Cc1nn(-c2ccccc2)nc1N1CCCCC1	38.3*	-0.3	0.5	10.3	1.0	11.7	129.4*	106.0*
CCN(CC)CCCNC(=O)CCC(=O)Nc1ccc2nc(N3CCC(C)CC3)cc(C)c2c1	65.2*	i	-2.0	-8.6	-2.8	-2.6	12.0	-1.7	GDH-TPI DR=1.26*
Cc1cccc(N2C(=NC(=O)c3ccccc3)SC3CS(=O)(=O)CC32)c1 (stereo unspecified)	-0.7	-0.3	-0.4	/	-6.6	-5.2	/	/
COc1ccc2c(c1)C1OCCC1C(c1ccco1)N2 (stereo unspecified)	93.0*	-0.6	2.5	-2.3	0.4	44.4*	96.3*	67.4*
O=C(NC1CCCCC1)c1ccc(-c2ccccc2F)o1	1.7	-0.8	-3.5	/	-36.5	4.4	/	/
Cc1nccn1CC(=O)c1ccccc1	0.7	-4.5	/	/	/	5.6	/	/
CCCc1cc(=O)n2[nH]c(SCc3ccc(Cl)cc3)nc2n1	3.6	-0.6	0.9	1.4	-3.7	4.1	/	/
CN(C)/C=N/c1nc2nccc(-c3cccnc3)n2n1	27.2*	-0.3	-0.7	-9.8	1.1	1.3	152.3*	106.5*
CCOc1ccc2oc(C(=O)NCC(C)(C)CN(C)C)c(C)c2c1	44.4*	i	-2.1	0.4	-9.1	12.1	116.2*	85.6*
Cc1cc(C)nc(SCc2nc3ncccn3c2Br)n1	66.3*	-0.4	-1.7	5.5	1.8	10.2	31.0*	9.6	GDH-TPI DR=2.71*
SMILES	Mtb FBA inh	BH1578 lux ind	UGM FP inh	RecA intein inh	Rv3671c protease	GDH-TPI counter-1	Mtb FBA confirm	GDH-TPI counter-2	others
COC(=O)C1CCN(C(=O)c2cc(-c3ccc(Cl)s3)nc3ccccc23)CC1	67.8*	-2.1	-2.3	/	-2.1	15.3	146.8*	139.4*
Cc1c(C(=O)OCC(=O)N2CC(C)CC(C)C2)oc2ccccc12 (stereo unspecified)	2.9	0.9	1.3	1.2	-1.1	8.1	/	/
Nc1ccccc1C(=O)NCc1ccccc1	44.4*	-5.6	4.4	-2.5	9.0	-4.8	0.8	3.5
C=CCNC(=O)/C(C#N)=C/c1c(N2CCCCCC2)nc2ccccn2c1=O	37.1*	0.8	1.1	2.2	4.2	9.3	5.1	-2.1
Cc1ccc(C(=O)NCCN2CCNC2=O)cc1	0.9	-0.4	0.5	0.7	-5.0	3.8	/	/
C[C@H](O)[C@@H]1C(=O)N2CCc3c([nH]c4ccccc34)[C@@H]2C[C@@H]1N(C)C(=O)Nc1cc(Cl)cc(Cl)c1	30.1*	i	/	/	/	18.6	+	+
Cc1c(OC(C)C(=O)N[C@H](C(=O)O)c2ccccc2)ccc2c3c(c(=O)oc12)CCCC3 (stereo partly specified)	81.0*	-0.7	5.0	-2.4	-5.1	28.4	80.7*	59.1*
CCCC(=O)NC(c1cccs1)c1cc([N+](=O)[O-])c2cccnc2c1O (stereo unspecified)	-10.4	-0.2	-4.5	6.6	10.0	9.9	/	/
CC(c1ccccc1)N1CCn2c(nc3cc(NS(C)(=O)=O)ccc32)C1 (stereo unspecified)	6.1	-0.3	1.9	1.6	3.1	-1.3	/	/
O=C(NCCN1CCOCC1)c1cc(-c2ccc(Cl)s2)nc2ccccc12	92.6*	-0.5	-1.2	-3.2	-6.4	21.1	148.4*	116.0*
CNC(=O)c1cc2c(cn1)[nH]c1ccccc12	19.4	0.5	4.9	1.7	2.3	-11.1	/	/
COc1ccc2cc3cc(C(=O)N4CC(C)CC(C)C4)oc3nc2c1 (stereo unspecified)	19.4	-0.2	-6.1	3.6	-12.5	16.5	/	/
Nc1cc(Cl)ccc1C(=O)OCC(=O)NC1CCS(=O)(=O)C1 (stereo unspecified)	52.0*	10.0	-1.3	-0.7	0.1	12.4	169.7*	158.4*
Cc1cc(NC(=O)c2ccccc2Cl)ccc1NC(=O)c1ccccc1Cl	-1.4	i	-1.2	-3.6	-8.5	14.8	/	/
Cc1cc(N2CCOCC2)ccc1/C=C\[N+](=O)[O-]	-15.6	-0.4	-2.5	0.0	3.5	7.4	/	/
Cc1ccc(S(=O)(=O)N(C)c2ccc(C(=O)NCC(c3ccco3)N(C)C)cc2)cc1 (stereo unspecified)	5.5	i	-2.9	/	2.1	-3.6	/	/
